This is part of a sample that, as a whole, favours compounds with a hit. Of some 83,000 tested, about 20% had one in any assay.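 Assay: single dose, 48 h. Readout: percent growth (0 = no net growth; negative = cell death). Active: <10.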 A number with no mark means an inactive call. Calls of active or inactive are those of the source.

This passage reports growth results from PubChem BioAssay (NCI).

What all share (test): NCI-60 one-dose screen, 48 h (100 = growth as untreated, 0 = no growth, -100 = all killed)
What all share (details): 10 µM unless noted

The subject of assay [1] is OVCAR-8 ovarian.
Assay [2] has as its system OVCAR-5 ovarian.
Assay [3] deals with OVCAR-4 ovarian.
In assay [4] the test system is SK-OV-3 ovarian.
Assay [5] has as its system IGROV1 ovarian.
The test system of assay [6] is OVCAR-3 ovarian.
In assay [7] the test system is HS 578T breast.
Assay [8] concerns NCI/ADR-RES ovarian.
Assay [9] relates to BT-549 breast.
Assay [10] has as its system MDA-MB-435 melanoma.
Assay [11] deals with SW-620 colon.
Assay [12] relates to HCT-116 colon.
The test system of assay [13] is HCC-2998 colon.
Assay [14] relates to KM12 colon.
Assay [15] concerns RPMI-8226 leukemia.
The test system of assay [16] is T-47D breast.
The test system of assay [17] is MCF7 breast.

With `C=CCSc1nnc(-c2ccc(C(C)(C)C)cc2)n1-c1cccc(C(F)(F)F)c1`, the growth is 32.1% in assay [1]; 77.3% in [2]; 44.4% in [3]; 61.5% in assay [4]; 54.5% in [5]; 40.9% in [6]. For the same compound, the growth was 45.5% in assay [7]; 22.9% in assay [8]; 19.3% in assay [9]; 52.5% in assay [10]; 46.2% in assay [11]; 13.3% in assay [12]. Further, the values for the growth in [13] and in assay [14] were 51.1% and 27.1%, respectively.

Consider `Cc1[nH]n(-c2ccccc2)c2nc3nncc3c(-c3ccc(Cl)cc3)c12`, for which the growth was 80.6% in [15]; 89.8% in [1]; 99.1% in [2]; 107% in [3]; 105% in assay [4]; 124% in assay [5]. In addition, the growth in assay [6] is 121%; in [7] it was 110%; in assay [16], 93.6%; in assay [9], 111%; in assay [10] it was 98.1%; in assay [11], 93.3%. The growth is 93.9% in assay [17], 93.9% in assay [12] and 97% in assay [14].

Turning to `CC1(C)CC(=O)C(c2c(-c3ccccc3)[nH]c3[nH]c(=S)[nH]c(=O)c23)=C(O)C1`, the growth in [15] was 101%; in assay [1] it was 100%; in assay [2], 98.4%; in assay [3], 114%; in assay [5], 132%; in assay [6], 124%. Besides, the growth in assay [7] is 123%; in [8], 108%; in [16], 98.1%; in assay [9], 106%; in assay [10], 90.8%; in [11], 104%. Besides, the growth in [17] is 99.6%; in [12] it was 102%; in assay [14], 118%.

For `COc1ccc(-c2nn(-c3ccccc3)cc2/C=C/C(=O)OCc2cn(-c3ccc(F)c(Cl)c3)nn2)cc1`, the growth is 75.2% in assay [15]; 80.1% in assay [1]; 106% in assay [2]; 85.3% in assay [4]; 86.2% in [5]; 68.2% in assay [6]. Further, the growth in [7] was 88%; in [8], 73.9%; in [16], 48.3%; in assay [9], 101%; in assay [10], 65.3%; in [11], 100%. For the same compound, the growth in assay [17] is 71%; in [12] it was 84.8%; in [13], 98.7%; in [14], 93.9%.

With `COC1=CC(=O)C(OC)=C(OC)C1=O`, the growth in assay [15] was 67.1%; in [1], 101%; in assay [2] it was 107%; in assay [3] it was 77.4%; in assay [5], 113%; in assay [6], 104%. Also, the growth in assay [7] was 95.5%; in assay [8], 100%; in assay [16] it was 97%; in assay [9] it was 101%; in assay [11], 101%; in assay [17] it was 90.6%. The figures for the growth in [12], in assay [13] and in assay [14] were 92.3%, 117% and 110%, respectively.

With `CCN(CC)CCCC(C)N/C(=C1\C(=O)NC(=O)\C1=C(/NC(C)CCCN(CC)CC)c1cccc(OC)c1)c1cccc(OC)c1` (stereo not given), the growth in assay [15] is -35.7% (active); in assay [1], 5.58% (active); in [2], 1.93% (active); in assay [3], -23.3% (active); in [4] it was 11.8%; in assay [5], -18.5% (active). Moreover, the growth was -11.3% (active) in assay [6]; 38.4% in assay [7]; 48.6% in [16]; 2.98% (active) in assay [9]; -81.6% (active) in [10]; 0.116% (active) in assay [11]. Also, the growth in assay [17] is 0.0378% (active); in assay [12], 2.62% (active); in assay [13], -89.2% (active); in assay [14], 1.06% (active).

Regarding `Cc1nn(-c2ccccc2)c2nc(C)n(-c3ccc(Br)cc3)c(=O)c12`, the growth was 9.81% (active) in assay [15]; 25.9% in assay [1]; 36.3% in [2]; 40.1% in assay [3]; 41.7% in assay [4]; 30.6% in assay [5]. Moreover, the growth in [6] was -31.7% (active); in assay [7], 15%; in [16], 23.4%; in [9], 50.7%; in assay [10], -5.13% (active); in assay [11], 22.6%. In addition, the growth was 13.4% in [17], 15.7% in assay [12], 32.6% in [13] and 43.1% in [14].

As to `Cc1ccc2c(c1)O/C(=C\c1cccc(OCC(=O)c3ccccc3)c1)C2=O`, the growth in assay [1] was 91.7%; in assay [2], 109%; in assay [3] it was 104%; in assay [4] it was 108%; in assay [5], 95.5%; in [6], 118%. Moreover, the growth is 96.6% in assay [7]; 101% in [8]; 87.6% in assay [16]; 104% in assay [9]; 96.5% in [10]; 102% in assay [11]. For the same compound, the growth in [17] was 74.8%; in assay [12], 84.4%; in [13], 130%; in assay [14] it was 85.3%.

In the case of `O=C(COCc1c(-c2ccccc2)no[n+]1[O-])Nc1ccc(C(=O)/C=C/c2ccc3c(c2)OCO3)cc1`, the growth is 87.5% in assay [1]; 99.4% in [2]; 114% in assay [3]; 112% in assay [4]; 95.2% in assay [5]; 113% in assay [6]. Moreover, the growth was 101% in assay [7]; 106% in assay [8]; 94.1% in assay [16]; 96% in assay [9]; 95.3% in assay [10]; 105% in assay [11]. Moreover, the growth in assay [17] is 92.2%; in assay [12], 73.1%; in assay [13] it was 102%; in [14], 104%.

Turning to `COc1ccc(-c2nn(-c3ccccc3)cc2/C=C2\SC(=O)NC2=O)cc1`, the growth is 101% in assay [1]; 99.4% in assay [2]; 89.5% in [3]; 93.3% in assay [4]; 103% in [5]; 110% in assay [6]. The growth in assay [7] is 106%; in assay [8] it was 106%; in assay [16], 85.9%; in [9], 101%; in [10], 108%; in assay [11], 107%. In addition, the growth in assay [17] was 85.2%; in assay [12] it was 95.1%; in assay [13] it was 109%; in [14], 98.1%.
